High-throughput results: PubChem BioAssay, National Center for Advancing Translational Sciences (NCATS)
Cycloheximide cs: counter-screen hit for Shiga toxin inhibitors, cycloheximide. cell reporter, cycloheximide protein synthesis inhibition counterscreen. max response, %. hit rate 12% among 300,000; in the data active = max response mostly above about 13%, no sharp cut-off; inactive = mostly below about 14%; note: read at 38.3 µM for the half of the compounds with a filed dose; 0% is about no effect
SARS PLP yeast: inhibitors of SARS-CoV papain-like protease in yeast; Potency, µM (doses to about 32.9 µM), for inactives: top-dose activity, positive = growth rescue, hits mostly activators; S. cerevisiae expressing SARS-CoV PLpro, growth rescue; hit rate 0.19% among 330,000; calls by dose curve; note: potency is the fitted concentration of half-maximal effect; 0% is about no effect; nearly all actives have a fitted effect of over 55% in size
Shiga toxin inh: inhibitors of Shiga toxin in Vero cells; inhibition, % at 38.7 µM; Vero cells, Shiga toxin protein synthesis inhibition reporter; AID 2315; hit rate 9.2% among 290,000; in the data active = inhibition mostly above about 28%, no sharp cut-off; inactive = mostly below about 43%; note: 0% is about no effect
AmpC inh no detg: AmpC beta-lactamase inhibition without detergent; hit rate 0.52% among 330,000; Potency, µM (highest dose often 57.1 µM), inactives show at the highest dose activity change, negative = inhibition, hits mostly inhibitors; AmpC nitrocefin hydrolysis, absorbance 480 nm, 0.0001% Triton;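 note: potency is the fitted concentration of half-maximal effect; plate controls were no compound for no effect and no enzyme for full effect; nearly all actives have a fitted effect of over 20% in size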
Target sequence (P00811 whole entry, looked up): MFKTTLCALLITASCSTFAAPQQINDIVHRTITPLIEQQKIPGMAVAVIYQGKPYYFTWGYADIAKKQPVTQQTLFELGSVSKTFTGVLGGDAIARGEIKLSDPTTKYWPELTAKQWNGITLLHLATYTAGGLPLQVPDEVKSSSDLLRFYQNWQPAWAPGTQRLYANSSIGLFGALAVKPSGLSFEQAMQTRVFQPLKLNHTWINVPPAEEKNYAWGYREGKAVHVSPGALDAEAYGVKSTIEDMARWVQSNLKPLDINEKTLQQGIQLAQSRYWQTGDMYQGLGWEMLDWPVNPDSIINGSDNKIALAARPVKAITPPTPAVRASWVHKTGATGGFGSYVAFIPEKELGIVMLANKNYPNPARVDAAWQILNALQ
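20 mM phosphate pH 7.0 + 0.01% (detergent screen) or 0.0001% Triton X-100; 5.3 nM AmpC reagent; cpd preinc 15 min RT; nitrocefin (800 uM stock) to start; A480 q20 s × 4 min; Activity was normalised to no-enzyme and no-compound control wells.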
AMA1-RON2 inh: disrupts binding of P. falciparum AMA1 to RON2. AlphaScreen AMA1-biotinylated RON2 peptide binding. Potency, µM (doses to about 58.2 µM), for inactives: at the highest dose activity change, negative = inhibition, most hits filed as inhibitors. hit rate 0.2% among 360,000;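 note: potency is the fitted concentration of half-maximal effect; 0% = vehicle wells and -100% = peptide control; nearly all actives have a fitted effect of over 45% in size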
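AMA1 (3D7) with his tag at 25 nM final met compounds first, then biotinylated RON2 peptide at 25 nM; detection used donor plus acceptor beads, 10 µg/mL apiece, read by AlphaScreen after 30 min at room temperature.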
AmpC detergent: inhibitors of E. coli AmpC beta-lactamase with detergent. P00811. AmpC hydrolysis of nitrocefin, absorbance 480 nm, 0.01% Triton. Potency, µM (top dose mostly 114 µM), for the others: at the top dose activity change, negative = inhibition, actives largely listed as inhibitors. hit rate 0.041% among 370,000. AID 485294;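 note: potency is the fitted concentration of half-maximal effect; 0% = no-compound wells and -100% = no-enzyme wells; nearly all actives have a fitted effect of over 25% in size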
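20 mM phosphate pH 7.0 + 0.01% (detergent screen) or 0.0001% Triton X-100; 5.3 nM AmpC reagent; cpd preinc 15 min RT; nitrocefin (800 uM stock) to start; A480 q20 s × 4 min; Activity was normalised to no-enzyme and no-compound control wells.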
* = called active by the depositor; u = inconclusive; x = not tested or not shown; + = active, no number; [ ] = remark or other dose. This is one part of a sample in which hits are shown more often than they occur. Unless noted, calls come from the whole dose curve; as a rule, active = well fitted curve in the direction sought with a large enough effect; inconclusive = small, poorly fitted or top-dose-only effect, or another doubt; inactive = no such curve, though single readings can be large; an effect the other way counts as inactive or inconclusive.

SMILES	Cycloheximide cs	SARS PLP yeast	Shiga toxin inh	AmpC inh no detg	AMA1-RON2 inh	AmpC detergent
Clc1ccc(-c2nc3cnccn3c2Nc2ccc3c(c2)OCO3)cc1	-3	-24%	1	22µM*	-29%	u
Cc1ccc(C(=O)Nc2cnc3ccccn3c2=O)cc1	41*	-15%	103*	5%	8%	4%
Fc1cccc(F)c1-c1nc(-c2ccncc2)no1	48*	0%	86*	0%	-1%	0%
O=C(COc1ccc2ccccc2c1)Nc1ccccc1C(=O)O	20*	7%	19	-9%	-6%	1%
Cc1nc(-c2coc3cc(OCC(=O)O)ccc3c2=O)cs1	-2	-4%	-16	-2%	0%	3%
CSc1ccccc1NC(=O)COc1ccccc1Cl	51*	-20%	132	-27%	18%	-12%
CCN1CCN(C(=S)Nc2ccc([N+](=O)[O-])cc2)CC1	21*	-4%	17	-8%	-5%	8%
CN(C)c1ccc(/C=N/OC(=O)Nc2ccccc2Cl)cc1	22*	-3%	95*	-15%	6%	3%
Cc1ccc(CNc2nc3ccc(Cl)cc3n3cnnc23)cc1	x	x	x	x	x	15%
Cc1ccccc1CSCC(=O)N1CCN(c2ccccc2)CC1	23*	23%	70*	23%	-9%	-7%
Cc1ccc(C(=O)Nc2nc(COc3ccccc3)cs2)s1	31*	x	82*	x	7%	1%
CC(=O)Nc1ccc(-c2cc(N)n(-c3ccccc3)n2)cc1	64*	-2%	69*	-16%	-3%	3%
CCCC(=O)Nc1nc2c(s1)COc1ccccc1-2	24*	-16%	31*	-22%	-2%	-6%
CCC(=O)Nc1ccc2c(c1)OC[C@@H](C)N(C(=O)c1ccccn1)C[C@@H](C)[C@@H](OC)CN(C)C2=O	x	x	x	x	42%	x
COc1ccccc1NS(=O)(=O)c1cccc(C(=O)NN=C2CCCC2)c1	2	0%	26	-45%	36%	4%
CCOC(=O)N/N=C/c1ccc(C)o1	2	3%	5	-18%	0%	2%
Cc1ccc(C)c(N(C(=O)Cn2nnc(-c3cccs3)n2)C(C(=O)NC2CC2)c2ccc(C)o2)c1 (stereo not given)	-2	-9%	3	-5%	17%	u
C=CCN1C(=O)CSC1=Nc1ccc(C(=O)O)cc1	0	-2%	6	-6%	-7%	u
Fc1cccc2sc(Nc3nnc(-c4ccco4)o3)nc12	40*	-33%	171*	-12%	59%	-1%
CCN1C(=O)C2(Nc3ccccc3-c3nc4ccccc4n32)c2cc(OC)ccc21 (stereo not given)	-4	9%	-24	-2%	-1%	-7%
N#C/C(=C\c1ccc(-c2ccc(C(=O)O)cc2)o1)C(=O)Nc1ccc(F)cc1	-3	1%	21	-25%	-22%	-13%
COC(=O)c1sccc1-c1ccc(C(=O)Nc2cccc(Cl)c2)o1	15	-3%	51*	-24%	-4%	u
Oc1ccc(NCc2cccs2)cc1	24*	-8%	-2	-39%	62%	0%
O=C(c1ccccc1)c1cc2ccc(O)cc2oc1=O	21*	-19%	36	-26%	-13%	1%
CCOC(=O)C1(CC2CC2)CCN(C(=O)c2cccnc2C)CC1	17*	1%	24	25%	-1%	1%
SMILES	Cycloheximide cs	SARS PLP yeast	Shiga toxin inh	AmpC inh no detg	AMA1-RON2 inh	AmpC detergent
COc1ccc(C(=O)Nc2cnn(Cc3ccc(Cl)cc3)c2)cc1OC	-3	5%	-9	-2%	-11%	0%
CCCC(=O)Nc1ccc(NC(=O)c2ccccc2F)cn1	16*	-7%	24	-12%	-3%	u
O=C(CS(=O)(=O)c1ccc2ccccc2c1)Nc1ccccc1Cl	-8	9%	-7	-20%	-6%	8%
C(=N\N1CCN(c2ccccn2)CC1)/c1ccccn1	49*	-2%	37*	-24%	18%	-10%
O=C(CSc1ccc(Cl)cc1)Nc1ccccc1Oc1ccccc1	-3	14%	-47	-20%	-2%[11.6 µM]	-4%
Nc1ccc(-c2cnc3ccccc3n2)cc1	x	x	x	x	2%	x
COc1ccc(NC(=O)c2ccc(COc3ccccc3)o2)cc1	21*	-4%	24	-18%	0%	0%
COc1ccccc1C(=O)NCCC(=O)Nc1ccc(OC(F)(F)F)cc1	-2	1%	-12	68%	-5%	-11%
O=C(c1cc(COc2ccc(F)cc2Cl)on1)N1C[C@H]2CC[C@H]1C2	40*	-11%	66*	60%	u	4%
Cn1c(CCn2ccccc2=O)nc2cc(NC(=O)COc3ccccc3)ccc21	29*	-3%	18	8%	5%	u
COc1ccc(-c2cc(C(=O)Nc3cc(OC)cc(C(=O)Nc4cccc(C(F)(F)F)c4)c3)[nH]n2)cc1	2	-3%	16	28µM*	-1%	-2%
Cc1nc2c(-c3ccccc3)cnn2c(N)c1-c1ccccc1	36	-11%	24	-16%	166%	-3%
O=C(c1ccccc1)c1ccc2c(c1)OCCCO2	55*	-1%	93*	-21%	14%	-1%
N#C/C(=C\c1ccc(/C=C(/C#N)c2nn(CCO)c(N)c2C#N)cc1)c1nn(CCO)c(N)c1C#N	-1	11%	-9	-12%	-8%	u
COc1cccc(NC(=O)CN(C)C(=O)c2cc(S(=O)(=O)N3CCCCC3)ccc2Cl)c1	x	-10%	x	-14%	-7%	-12%
Cn1cc(-c2csc(C(C)(O)c3cccc(F)c3)n2)cn1 (stereo not given)	x	x	x	x	13%	x
O=C(NCC(O)c1ccccc1)c1ccccc1 (stereo not given)	32*	0%	60*	1%	-1%	3%
O=C(COc1ccc(Cl)cc1Cl)NC1CC1	x	x	x	x	-3%	x
COc1ccc2cc(Br)ccc2c1CC(=O)N(C)C	-3	0%	3	13%	-3%	-3%
N/C(=N\OC(=O)c1ccc(Cl)cc1[N+](=O)[O-])c1cccnc1	44*	-3%	56*	26%	-6%	-10%
O=C(Nc1ccccc1)N(CCN1CCOCC1)Cc1ccccc1F	15*	2%	-3	-15%	3%	3%
COc1ccc(Cl)cc1NC(=O)CCCC(=O)c1ccccc1	1	-3%	3	-17%	4%	3%
COc1ccccc1CNc1ncnc2sccc12	8	-26%	10	-23%	-5%	2%
Cc1c(C(=O)O)sc(=S)n1-c1ccc(Cl)cc1	0	1%	-3	-40%	-5%	-5%
COc1ccc(NC(=O)O/N=C/c2ccc(N(C)C)cc2)cc1	33*	-3%	57*	-27%	-14%	-8%
O=C(NCCc1ccccc1)c1ccc(-n2cnnn2)cc1	47*	0%	61*	-18%	-4%	-1%
Cc1ccc(N=CC2=C(O)CC(c3ccco3)CC2=O)cc1 (stereo not given)	21*	-12%	41	-16%	21%	-6%
O=C(CSc1ncnc2scc(-c3ccccc3)c12)NC1CCS(=O)(=O)C1 (stereo not given)	1	-1%	-2	33%	-15%	0%
